Results as given in PubChem BioAssay (NCATS).
Records with an inconclusive call do not appear. The source made the active and inactive calls. Calls follow the shape of the dose curve; as a rule, active = well fitted cell-killing curve with a large enough effect; inconclusive = small, poorly fitted or top-dose-only effect, or effect the other way; inactive = flat fitted curve, though single readings scatter.

Tests used:
Assay in all cases: Primary qHTS to identify gynecologic anti-cancer compounds using libraries of approved drugs and bioactive compounds (AID 1345084); also: nearly all actives have a fitted effect of over 55% in size
[1] = system: C33A; settings: Gynecologic cancer cell panel viability, ATPlite luminescence, 48 h; series mostly up to 57.5 µM
How it was run: (§1)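 Cell viability after 48 h drug treatment, ATPlite luminescence readout; five doses.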

[2] = system: CAOV3; settings: Gynecologic cancer cell panel viability, ATPlite luminescence, 48 h; series mostly up to 57.5 µM
How it was run: as §1

[3] = system: CASKI; settings: Gynecologic cancer cell panel viability, ATPlite luminescence, 48 h; series mostly up to 57.5 µM
How it was run: as §1

[4] = system: Es-2; settings: Gynecologic cancer cell panel viability, ATPlite luminescence, 48 h; series mostly up to 57.5 µM
How it was run: as §1

[5] = system: HeLa; settings: Gynecologic cancer cell panel viability, ATPlite luminescence, 48 h; series mostly up to 57.5 µM
How it was run: as §1

[6] = system: Hek293T; settings: Gynecologic cancer cell panel viability, ATPlite luminescence, 48 h, control line for the selectivity index; series mostly up to 57.5 µM
How it was run: as §1

[7] = system: JEG-3; settings: Gynecologic cancer cell panel viability, ATPlite luminescence, 48 h; series mostly up to 57.5 µM
How it was run: as §1

[8] = system: OV90; settings: Gynecologic cancer cell panel viability, ATPlite luminescence, 48 h; series mostly up to 57.5 µM
How it was run: as §1

[9] = system: PA-1; settings: Gynecologic cancer cell panel viability, ATPlite luminescence, 48 h; series mostly up to 57.5 µM
How it was run: as §1

[10] = system: Tov-21-G; settings: Gynecologic cancer cell panel viability, ATPlite luminescence, 48 h; series mostly up to 57.5 µM
How it was run: as §1

[11] = system: Tov112D; settings: Gynecologic cancer cell panel viability, ATPlite luminescence, 48 h; series mostly up to 57.5 µM
How it was run: as §1

[12] = system: SKOV3; settings: Gynecologic cancer cell panel viability, ATPlite luminescence, 48 h; series mostly up to 57.5 µM
How it was run: as §1
% is scaled to controls: 0 for no effect and ±100 for the full control effect; potency is read from the fitted curve at half-maximal effect.

CC(C)/C=C1/NC(=O)C(C(C)C)n2c1nc1c(O)cccc1c2=O (configuration not stated)
inactive: Potency [1] | Potency [2] | outcome [3] | Potency [4] | Potency [5] | Potency [6] | Potency [7] | Potency [8] | Potency [9] | Potency [10] | Potency [11]

Cc1cc(Cn2cnc3c2CC(C(=O)O)N(C(=O)C(c2ccccc2)c2ccccc2)C3)ccc1N(C)C (configuration not stated)
inactive: Potency [1] | Potency [2] | outcome [3] | Potency [4] | Potency [5] | Potency [6] | Potency [7] | Potency [8] | Potency [9] | Potency [10] | Potency [11]

CCOc1ccc(-c2cc(NC(=O)c3c(F)cccc3F)c(C(=O)O)s2)cc1
inactive: Potency [1] | Potency [2] | outcome [3] | Potency [4] | Potency [5] | Potency [6] | Potency [7] | Potency [8] | Potency [9] | Potency [10] | Potency [11]

C[C@@H]1O[C@@H](O[C@H]2[C@H](O[C@H]3[C@H](O[C@H]4CC[C@@]5(C)C(CC[C@]6(C)C5CC=C5[C@@H]7CC(C)(C)CC(=O)[C@]7(C)CC[C@]56C)[C@@]4(C)CO)O[C@H](C(=O)O)[C@@H](O)[C@@H]3O)O[C@H](CO)[C@H](O)[C@@H]2O)[C@H](O)[C@H](O)[C@H]1O (some centres not stated)
inactive: activity change, negative = cytotoxicity [1] 0.189% [at 11.6 µM] | activity change, negative = cytotoxicity [2] 7.98% [at 11.6 µM] | activity change, negative = cytotoxicity [3] 5.16% [at 11.6 µM] | activity change, negative = cytotoxicity [4] -0.773% [at 11.6 µM] | activity change, negative = cytotoxicity [5] 5.13% [at 11.6 µM] | activity change, negative = cytotoxicity [6] -1.22% [at 11.6 µM] | activity change, negative = cytotoxicity [7] 4.8% [at 11.6 µM] | activity change, negative = cytotoxicity [8] -8.44% [at 11.6 µM] | activity change, negative = cytotoxicity [12] 0.762% [at 11.6 µM] | activity change, negative = cytotoxicity [10] 5.22% [at 11.6 µM] | activity change, negative = cytotoxicity [11] -2.67% [at 11.6 µM]

COc1cc(Nc2ccc([N+](=O)[O-])cc2C(=O)O)cc2ccccc12
inactive: Potency [1] | Potency [2] | outcome [3] | Potency [4] | Potency [5] | Potency [6] | Potency [7] | Potency [8] | Potency [9] | Potency [10] | Potency [11]

CC(O)C1NC(=O)C2CCCN2C1=O (configuration not stated)
inactive: Potency [1] | Potency [2] | outcome [3] | Potency [4] | Potency [5] | Potency [7] | Potency [8] | Potency [9] | Potency [10] | Potency [11]

CC(O)CCc1ccc(O[C@@H]2O[C@H](CO)[C@@H](O)[C@H](O)[C@H]2O)cc1 (some centres not stated)
inactive: Potency [1] | Potency [2] | outcome [3] | Potency [4] | Potency [5] | Potency [6] | Potency [7] | Potency [9] | Potency [12] | Potency [10] | Potency [11]

COc1cc(Cc2cnc(N)nc2N)c(C(C)C)cc1OC
inactive: Potency [1] | Potency [2] | outcome [3] | Potency [4] | Potency [5] | Potency [6] | Potency [7] | Potency [9] | Potency [12] | Potency [10] | Potency [11]

CC(=O)O[C@@H]1CC2C(C)(C)C(=O)C=C[C@]2(C)C2CC[C@]3(C)C(=CC(=O)[C@@H]3c3ccoc3)[C@@]21C (some centres not stated)
inactive: Potency [1] | Potency [2] | outcome [3] | Potency [4] | Potency [5] | Potency [6] | Potency [7] | Potency [9] | Potency [12] | Potency [10] | Potency [11]

COc1cc(C2OCC3(O)C(c4ccc(O[C@@H]5O[C@H](CO)[C@@H](O)[C@H](O)[C@H]5O)c(OC)c4)OCC23O)ccc1O (some centres not stated)
inactive: Potency [1] | Potency [2] | outcome [3] | Potency [4] | Potency [5] | Potency [7] | Potency [8] | Potency [9] | Potency [12] | Potency [10] | Potency [11]

CC1(C)C2CCC1(C)C(OC(=O)C(O)(CC(=O)O)CC(=O)O)C2 (configuration not stated)
inactive: Potency [1] | Potency [2] | outcome [3] | Potency [4] | Potency [5] | Potency [7] | Potency [8] | Potency [9] | Potency [12] | Potency [10] | Potency [11]

CCOc1ccc(-c2nn3ncccc3c2-c2ccc(S(C)(=O)=O)cc2)cc1
inactive: Potency [1] | Potency [2] | outcome [3] | Potency [4] | Potency [5] | Potency [6] | Potency [8] | Potency [9] | Potency [12] | Potency [10] | Potency [11]

CC(C)(O)C1OC1C1=CC(=O)C2(C)OC2C1O (configuration not stated)
inactive: Potency [1] | Potency [2] | Potency [4] | Potency [5] | Potency [6] | Potency [7] | Potency [8] | Potency [9] | Potency [10] | Potency [11]

Cc1ncc(NC(=O)c2ccc(CN3CCN(C)CC3)c(C(F)(F)F)c2)cc1Nc1nccc(-c2cccnc2)n1
inactive: Potency [1] | Potency [2] | outcome [3] | Potency [4] | Potency [5] | Potency [6] | Potency [7] | Potency [9] | Potency [12] | Potency [10] | Potency [11]

C=C1CCc2occ(C)c2[C@H]2[C@H]1[C@@]13O[C@@]1(C[C@@H](C)[C@H]3OC(C)=O)[C@H]1O[C@@]21C
inactive: Potency [1] | Potency [2] | outcome [3] | Potency [4] | Potency [5] | Potency [6] | Potency [7] | Potency [9] | Potency [12] | Potency [10] | Potency [11]

CC1=C2CC3C(CCC3(C)O)C(C)(O)CC2OC1=O (configuration not stated)
inactive: Potency [1] | Potency [2] | outcome [3] | Potency [4] | Potency [5] | Potency [6] | Potency [7] | Potency [12] | Potency [10] | Potency [11]

COc1cc(C(CO)CO[C@@H]2O[C@H](CO)[C@@H](O)[C@H](O)[C@H]2O)ccc1O (some centres not stated)
inactive: Potency [1] | Potency [2] | Potency [4] | Potency [5] | Potency [6] | Potency [7] | Potency [8] | Potency [9] | Potency [12] | Potency [10] | Potency [11]

O=C(O)CC1(O)C(=O)Nc2ccccc21 (configuration not stated)
inactive: Potency [1] | Potency [2] | outcome [3] | Potency [4] | Potency [6] | Potency [7] | Potency [8] | Potency [9] | Potency [12] | Potency [10] | Potency [11]

Cc1nc(-c2cccnc2)sc1C(=O)Nc1ccccc1-c1cn2c(CN3CCOCC3)csc2n1
inactive: Potency [1] | Potency [2] | Potency [4] | Potency [5] | Potency [6] | Potency [7] | Potency [8] | Potency [9] | Potency [12] | Potency [10] | Potency [11]

CC(=O)OC1CC2(C)C(CCC(C)C23Cc2c(O)cc4c(c2O3)CNC4=O)C(C)(C)C1O (configuration not stated)
inactive: Potency [1] | Potency [2] | outcome [3] | Potency [4] | Potency [5] | Potency [6] | Potency [7] | Potency [8] | Potency [12] | Potency [10] | Potency [11]

COc1ccc2c(c1)C=C1Cn3c-2c(C2CCCCC2)c2ccc(cc23)C(=O)NS(=O)(=O)N(C)CCOCCN(C)C1=O
inactive: Potency [1] | Potency [2] | outcome [3] | Potency [5] | Potency [6] | Potency [7] | Potency [8] | Potency [10] | Potency [11]

CC1(C)C[C@H]2C=C(C=O)[C@]3(C(=O)O)C[C@]3(C)[C@H]2C1
inactive: Potency [1] | Potency [2] | outcome [3] | Potency [5] | Potency [6] | Potency [7] | Potency [8] | Potency [9] | Potency [10] | Potency [11]

C[C@H]1[C@H](C)CC[C@]2(C(=O)O)CC[C@]3(C(=O)O)C(=CCC4[C@@]5(C)CC[C@H](O[C@@H]6O[C@@H](C)[C@H](O)[C@@H](O)[C@H]6O)C(C)(C)C5CC[C@]43C)[C@H]12 (some centres not stated)
inactive: Potency [1] | Potency [2] | Potency [4] | Potency [5] | Potency [6] | Potency [7] | Potency [8] | Potency [9] | Potency [12] | Potency [10] | Potency [11]

CC(=O)O[C@@H]1C(O)C[C@@]2(C)C(CC[C@@H](C)C23Cc2c(O)cc4c(c2O3)CNC4=O)C1(C)C (some centres not stated)
inactive: Potency [1] | Potency [2] | outcome [3] | Potency [4] | Potency [6] | Potency [7] | Potency [8] | Potency [9] | Potency [10] | Potency [11]

Fc1ccccc1-c1nc2ccn(Cc3ccc(-c4ccc(C(F)(F)F)cc4C(F)(F)F)nn3)cc-2n1
inactive: Potency [1] | Potency [2] | outcome [3] | Potency [4] | Potency [5] | Potency [6] | Potency [7] | Potency [8] | Potency [10] | Potency [11]

CC(=O)OC12CC(C)C(OC(=O)c3ccccc3)C1/C=C(/C)C(OC(=O)c1ccccc1)CC(=O)C(C)(C)/C=C/C(C)C2=O (configuration not stated)
inactive: Potency [1] | Potency [2] | outcome [3] | Potency [5] | Potency [6] | Potency [8] | Potency [9] | Potency [12] | Potency [10] | Potency [11]
active: Potency [4] 2.82 µM

CC(=O)OC1CCC2(C)C(CCC3(C)C2CC=C2C4CC(C)(C)CCC4(C)CCC23C)C1(C)C(=O)O (configuration not stated)
inactive: Potency [1] | outcome [3] | Potency [4] | Potency [5] | Potency [6] | Potency [7] | Potency [8] | Potency [9] | Potency [12] | Potency [10] | Potency [11]

C/C=C(\C)C(=O)OC1C2(O)CC3=C4CC(=O)OC(c5ccoc5)C4(C)CCC3C(C)(C2=O)C(C(OC(C)=O)C(=O)OC)C1(C)C (configuration not stated)
inactive: Potency [1] | Potency [2] | Potency [4] | Potency [5] | Potency [6] | Potency [7] | Potency [8] | Potency [9] | Potency [12] | Potency [10] | Potency [11]

COC(=O)C1=COC(O[C@@H]2O[C@H](COC(=O)/C=C/c3ccc(O)cc3)[C@@H](O)[C@H](O)[C@H]2O)C2C(CO)=CCC12 (some centres not stated)
inactive: Potency [1] | Potency [2] | outcome [3] | Potency [4] | Potency [5] | Potency [7] | Potency [8] | Potency [9] | Potency [12] | Potency [10] | Potency [11]

COC(=O)C1C(O)CCC2CN3CCc4c([nH]c5ccccc45)C3CC21 (configuration not stated)
inactive: Potency [1] | Potency [2] | Potency [4] | Potency [5] | Potency [6] | Potency [7] | Potency [8] | Potency [9] | Potency [12] | Potency [10] | Potency [11]
